# According to the supplement of paper PMC8728848:
# The sample as a whole holds a higher share of the strongest signals than the screen did.
# B1: LgFlo1 (Saccharomyces pastorianus), B3IUA8 (protein)
# chain: SGSTQACLPVGSRKNGMNVNFYKYSLQDSTTYSDPQYMAYKYSDTKKLGSVSGQTHLSIYYGPNTAFWNTASWSSDLFGFYTTPTNVTVEMTGYFLPPQTGSYTFKFATVDDSAILSVGGSIAFECCAQEQPPITSTDFTINGIKPWDAATPTDIKGSTYMYAGYYYPIKIVYSNAKALARLPVSVVLPDGTEVNDDFEGYVYSFDDDLSQSNCTIPDPSKHTTS
# What was measured:
# Test in all cases: glycan array binding signal (z-score within array); higher = stronger binding
# Details in all cases: glycan notation: IUPAC condensed, linker removed
# [1] = molecular target: Fuc(a1-2)Gal(b1-3)GlcNAc(b1-2)Man(a1-3)[Fuc(a1-2)Gal(b1-3)GlcNAc(b1-2)Man(a1-6)]Man(b1-4)GlcNAc(b1-4)GlcNAc
# Method in brief: (§1)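 Columns mapping to the same glycan were averaged after glycan names were converted to IUPAC-condensed notation. The data come from 3228 arrays in the Consortium for Functional Glycomics database, limited to those with an available protein sequence. Binding is reported as a within-array Z-score averaged across arrays of one protein sequence and across linkers.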
# [2] = molecular target: Fuc(a1-2)Gal(b1-3)GlcNAc(b1-2)Man(a1-3)[Fuc(a1-2)Gal(b1-3)GlcNAc(b1-2)Man(a1-6)]Man(b1-4)GlcNAc(b1-4)[Fuc(a1-6)]GlcNAc
# Method in brief: as §1
# [3] = molecular target: Fuc(a1-2)Gal(b1-4)Fuc(a1-3)]GlcNAc(b1-2)Man(a1-3)[Fuc(a1-2)Gal(b1-4)[Fuc(a1-3)]GlcNAc(b1-2)Man(a1-6)]Man(b1-4)GlcNAc(b1-4)GlcNAc
# Method in brief: as §1
# Fuc(a1-2)Gal(b1-4)Glc = molecular target: Fuc(a1-2)Gal(b1-4)Glc
# Method in brief: as §1
# [4] = molecular target: Fuc(a1-2)Gal(b1-4)GlcNAc(b1-2)Man(a1-3)[Fuc(a1-2)Gal(b1-4)GlcNAc(b1-2)Man(a1-6)]Man(b1-4)GlcNAc(b1-4)[Fuc(a1-6)]GlcNAc
# Method in brief: as §1
# [5] = molecular target: Fuc(a1-2)[Gal(a1-3)]Gal(b1-3)GlcNAc(b1-3)GalNAc
# Method in brief: as §1
# [6] = molecular target: Fuc(a1-2)[Gal(a1-3)]Gal(b1-4)GlcNAc(b1-2)Man(a1-3)[Fuc(a1-2)[Gal(a1-3)]Gal(b1-4)GlcNAc(b1-2)Man(a1-6)]Man(b1-4)GlcNAc(b1-4)[Fuc(a1-6)]GlcNAc
# Method in brief: as §1
# [7] = molecular target: Fuc(a1-2)[Gal(a1-3)]Gal(b1-4)GlcNAc(b1-3)[Fuc(a1-2)[Gal(a1-3)]Gal(b1-4)GlcNAc(b1-6)]GalNAc
# Method in brief: as §1
# [8] = molecular target: Fuc(a1-2)[GalNAc(a1-3)]Gal(b1-4)GlcNAc(b1-3)Gal(b1-4)GlcNAc
# Method in brief: as §1
# [9] = molecular target: Fuc(a1-2)[GalNAc(a1-3)]Gal(b1-4)GlcNAc(b1-3)[Fuc(a1-2)[GalNAc(a1-3)]Gal(b1-4)GlcNAc(b1-6)]GalNAc
# Method in brief: as §1
# [10] = molecular target: Fuc(a1-2)[GalNAc(a1-3)]Gal(b1-4)GlcNAc(b1-6)GalNAc
# Method in brief: as §1
# [11] = molecular target: Fuc(a1-2)[GalNAc(a1-3)]Gal(b1-4)[Fuc(a1-3)]GlcNAc
# Method in brief: as §1
# [12] = molecular target: Fuc(a1-3)[Gal(b1-4)]GlcNAc
# Method in brief: as §1
# [13] = molecular target: Fuc(a1-3)[Gal3S(b1-4)]GlcNAc6S
# Method in brief: as §1
# Gal(a1-3)Gal(b1-3)GlcNAc = molecular target: Gal(a1-3)Gal(b1-3)GlcNAc
# Method in brief: as §1
# [14] = molecular target: Gal(a1-3)Gal(b1-3)GlcNAc(b1-2)Man(a1-3)[Gal(a1-3)Gal(b1-3)GlcNAc(b1-2)Man(a1-6)]Man(b1-4)GlcNAc(b1-4)GlcNAc
# Method in brief: as §1
# [15] = molecular target: Gal(a1-3)Gal(b1-4)GlcNAc(b1-3)GalNAc
# Method in brief: as §1
# Gal(a1-3)GalNAc = molecular target: Gal(a1-3)GalNAc
# Method in brief: as §1
# [16] = molecular target: Gal(a1-4)Gal(b1-3)GlcNAc(b1-2)Man(a1-3)[Gal(a1-4)Gal(b1-3)GlcNAc(b1-2)Man(a1-6)]Man(b1-4)GlcNAc(b1-4)GlcNAc
# Method in brief: as §1
# [17] = molecular target: Gal(b1-3)GlcNAc(b1-2)Man(a1-3)[GlcNAc(b1-4)][Gal(b1-3)GlcNAc(b1-2)Man(a1-6)]Man(b1-4)GlcNAc(b1-4)GlcNAc
# Method in brief: as §1
# [18] = molecular target: Gal(b1-3)GlcNAc(b1-3)Gal(b1-4)GlcNAc(b1-2)Man(a1-3)[Gal(b1-3)GlcNAc(b1-3)Gal(b1-4)GlcNAc(b1-2)Man(a1-6)]Man(b1-4)GlcNAc(b1-4)GlcNAc
# Method in brief: as §1
# [19] = molecular target: Gal(b1-4)GlcNAc(b1-2)Man(a1-3)[GlcNAc(b1-4)][Gal(b1-4)GlcNAc(b1-2)Man(a1-6)]Man(b1-4)GlcNAc(b1-4)GlcNAc
# Method in brief: as §1
# [20] = molecular target: Gal(b1-4)GlcNAc(b1-2)[Gal(b1-4)GlcNAc(b1-6)]Man(a1-6)[Gal(b1-4)GlcNAc(b1-2)Man(a1-3)]Man(b1-4)GlcNAc(b1-4)GlcNAc
# Method in brief: as §1
# [21] = molecular target: Gal(b1-4)GlcNAc(b1-3)Gal(b1-4)GlcNAc
# Method in brief: as §1
# Gal6S(b1-4)GlcNAc = molecular target: Gal6S(b1-4)GlcNAc
# Method in brief: as §1
# GlcNAc(b1-3)Gal = molecular target: GlcNAc(b1-3)Gal
# Method in brief: as §1
# GlcNAc(b1-4)GlcNAc = molecular target: GlcNAc(b1-4)GlcNAc
# Method in brief: as §1
# [22] = molecular target: GlcNAc6S(b1-3)Gal(b1-4)GlcNAc
# Method in brief: as §1
# [23] = molecular target: Neu5Ac(a2-3)Gal(b1-3)GalNAc
# Method in brief: as §1
# [24] = molecular target: Neu5Ac(a2-3)Gal(b1-3)GalNAc(b1-3)Gal(a1-4)Gal(b1-4)Glc
# Method in brief: as §1
# [25] = molecular target: Neu5Ac(a2-3)Gal(b1-3)GlcNAc(b1-2)Man(a1-3)[GlcNAc(b1-4)][Neu5Ac(a2-3)Gal(b1-3)GlcNAc(b1-2)Man(a1-6)]Man(b1-4)GlcNAc(b1-4)GlcNAc
# Method in brief: as §1
# [26] = molecular target: Neu5Ac(a2-3)Gal(b1-3)[Fuc(a1-4)]GlcNAc
# Method in brief: as §1
# Neu5Ac(a2-3)Gal(b1-4)Glc = molecular target: Neu5Ac(a2-3)Gal(b1-4)Glc
# Method in brief: as §1
# [27] = molecular target: Neu5Ac(a2-3)Gal6S(b1-4)GlcNAc
# Method in brief: as §1
# [28] = molecular target: Neu5Ac(a2-3)Gal6S(b1-4)[Fuc(a1-3)]GlcNAc
# Method in brief: as §1
# [29] = molecular target: Neu5Ac(a2-3)[Neu5Ac(a2-6)]GalNAc
# Method in brief: as §1
# [30] = molecular target: Neu5Ac(a2-6)Gal(b1-4)GlcNAc(b1-2)Man(a1-3)[GlcNAc(b1-4)][Neu5Ac(a2-6)Gal(b1-4)GlcNAc(b1-2)Man(a1-6)]Man(b1-4)GlcNAc(b1-4)GlcNAc
# Method in brief: as §1
# [31] = molecular target: Neu5Ac(a2-6)Gal(b1-4)GlcNAc(b1-2)Man(a1-6)[Gal(b1-4)GlcNAc(b1-2)Man(a1-3)]Man(b1-4)GlcNAc(b1-4)GlcNAc
# Method in brief: as §1
# [32] = molecular target: Neu5Ac(b2-6)Gal(b1-4)GlcNAc
# Method in brief: as §1
binder,measurement,setting,value
B1,glycan array binding signal (z-score),[1],2.1
same,glycan array binding signal (z-score),[2],3.52
same,glycan array binding signal (z-score),[3],4.98
same,glycan array binding signal (z-score),Fuc(a1-2)Gal(b1-4)Glc,-0.137
same,glycan array binding signal (z-score),[4],0.313
same,glycan array binding signal (z-score),[5],11.9
same,glycan array binding signal (z-score),[6],11.9
same,glycan array binding signal (z-score),[7],2.44
same,glycan array binding signal (z-score),[8],-0.328
same,glycan array binding signal (z-score),[9],1.81
same,glycan array binding signal (z-score),[10],-0.114
same,glycan array binding signal (z-score),[11],0.711
same,glycan array binding signal (z-score),[12],0.072
same,glycan array binding signal (z-score),[13],0.042
same,glycan array binding signal (z-score),Gal(a1-3)Gal(b1-3)GlcNAc,2.47
same,glycan array binding signal (z-score),[14],0.576
same,glycan array binding signal (z-score),[15],-0.146
same,glycan array binding signal (z-score),Gal(a1-3)GalNAc,-0.152
same,glycan array binding signal (z-score),[16],1.89
same,glycan array binding signal (z-score),[17],0.784
same,glycan array binding signal (z-score),[18],-0.078
same,glycan array binding signal (z-score),[19],-0.121
same,glycan array binding signal (z-score),[20],0.549
same,glycan array binding signal (z-score),[21],-0.291
same,glycan array binding signal (z-score),Gal6S(b1-4)GlcNAc,-0.114
same,glycan array binding signal (z-score),GlcNAc(b1-3)Gal,-0.087
same,glycan array binding signal (z-score),GlcNAc(b1-4)GlcNAc,-0.042
same,glycan array binding signal (z-score),[22],-0.317
same,glycan array binding signal (z-score),[23],5.83
same,glycan array binding signal (z-score),[24],-0.329
same,glycan array binding signal (z-score),[25],-0.135
same,glycan array binding signal (z-score),[26],-0.245
same,glycan array binding signal (z-score),Neu5Ac(a2-3)Gal(b1-4)Glc,1.97
same,glycan array binding signal (z-score),[27],-0.229
same,glycan array binding signal (z-score),[28],-0.151
same,glycan array binding signal (z-score),[29],-0.356
same,glycan array binding signal (z-score),[30],-0.203
same,glycan array binding signal (z-score),[31],-0.38
same,glycan array binding signal (z-score),[32],-0.214
